The record followed here is PubChem BioAssay (NCI).

This is part of a sample that, as a whole, favours compounds with a hit. Of some 79,000 tested, about 15% had one in any assay. Values without a mark were called inactive. Rule as the data show it: active = growth inhibition above about 70%; inactive = the rest.

A short description of this test: NCI Yeast Anticancer Drug Screen. Data for the mlh1 rad18 strain (AID 175). Particulars: S. cerevisiae mlh1 rad18 strain growth inhibition; at 50.0 µM; active compounds read high. The method in brief: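 Yeast w/ defined DNA-repair lesions; compound exposure; growth vs vehicle controls → % inhibition.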
For the compound `O=C1OC(c2cccc([N+](=O)[O-])c2)=N/C1=C\c1ccccc1`, the growth inhibition is 24.6%.

As to `C[Si](C)(C)N1CCCC1`, the growth inhibition is -6.85%.

Take `CC1(c2ccccc2)OC1(C)c1ccccc1` (stereo not drawn): the growth inhibition was 28.8%.

Regarding `CCCCN(CCO)CC(O)Cn1cnc2c(N)ncnc21` (stereo not drawn), the growth inhibition was 21.3%.

As for `Cc1nn(C(=O)c2ccc(Cl)cc2)c2c1C(c1ccco1)SC(N)=N2` (stereo not drawn), the growth inhibition was -14.8%.

For the compound `O=c1[nH]c(Nc2ccc(F)c(Cl)c2)nc2nc[nH]c12`, the growth inhibition is -23.7%.

As for `CC[n+]1ccccc1Br`, the growth inhibition was 18.6%.

For the compound `CN(C)c1ccc(/C=C/C(=O)/C=C/c2ccc(N(C)C)cc2)cc1`, the growth inhibition was -8.9%.

Turning to `CC1N=C(SCC(=O)c2ccc(Cl)cc2)N2C(C)N=C(SCC(=O)c3ccc(Cl)cc3)N12` (stereo not drawn), the growth inhibition is 10.2%.

Take `CCOc1ccc(/C=C2\N=C(c3ccc([N+](=O)[O-])cc3)OC2=O)cc1`: the growth inhibition is 8.15%.

Regarding `NC(N)=N/N=C(/c1nc2ccc([N+](=O)[O-])cc2[nH]c1=O)C(O)c1ccco1` (stereo not drawn), the growth inhibition was 1.7%.

`Cc1cc2c(cc1C=O)C(C)(C)CCC2`: the growth inhibition was 26.2%.

As for `CCOc1cc(/C=N/NC(=O)C(O)C(O)C(O)C(O)CO)ccc1O` (stereo not drawn), the growth inhibition was 30.6%.

With `CC(=O)N1N=C(c2ccc(OCC(O)CN3CCN(CC(O)COc4ccc(C5=NN(C(C)=O)C(c6ccccc6)C5)cc4)CC3)cc2)CC1c1ccccc1` (stereo not drawn), the growth inhibition was -3.8%.

Consider `CC(=O)Oc1cccn2c(C(=O)C(=O)c3ccc4c(OC(C)=O)cccn34)ccc12`, for which the growth inhibition was 14.7%.

On to `CNC(=O)N(CC1CCCCC1)c1nc2c(=O)n(C)c(=O)[nH]c2s1`, for which the growth inhibition is -3.6%.

As for `O=C(O)c1ccc(Cl)c2ncccc12`, the growth inhibition was 13.2%.

On to `O=C(O)C1(Nc2ccc(Cl)cc2)CCCC1`, for which the growth inhibition is 11.6%.

As to `NC1=Nc2cc(Cl)ccc2Sc2nc3ccccc3n21`, the growth inhibition was -2.8%.

As for `COc1ccc(/C=C2\CCCC3=C2NC(=S)NC3c2ccc(OC)cc2)cc1` (stereo not drawn), the growth inhibition is -37.4%.

In the case of `CCOCC(=O)O`, the growth inhibition was -1.25%.

`CC(=O)N=c1ccc2nc(N)nn(O)c-2c1`: the growth inhibition was -26.6%.

Take `C=CCc1nc2c([nH]1)c(=O)n(C)c(=O)n2C`: the growth inhibition was 18.6%.
